Measurements from PubChem BioAssay (NCATS).
Results filed as inconclusive are left out. Activity calls are given as the source filed them. Calls come from the whole dose curve; as a rule, active = well fitted curve in the direction sought with a large enough effect; inconclusive = small, poorly fitted or top-dose-only effect, or another doubt; inactive = no such curve, though single readings can be large; an effect the other way counts as inactive or inconclusive. Where a SMILES comes first, the peptide text is derived from it. [ ]: non-standard residue; d: D form. 2Abz = Nc1ccccc1C(=O)O

What was measured:
[1] = system: NIH3T3; assay: qHTS assay to identify novel small-molecules to repurpose for Merkel cell carcinoma treatment (AID 1296009); settings: MCC and control cell lines, CellTiter-Glo viability, 72 h; at 44.8 µM (top of the series) unless noted; note: nearly all actives have a fitted effect of over 60% in size
Summary of the method: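 72 hr, 37 degree celsius; NPC 8-pt / MIPE 11-pt dose response; compound pinned in DMSO; CellTiter-Glo, 10 min RT, luminescence; normalized to no-cell and DMSO controls.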

[2] = system: C33A; assay: Primary qHTS to identify gynecologic anti-cancer compounds using libraries of approved drugs and bioactive compounds (AID 1345084); settings: Gynecologic cancer cell panel viability, ATPlite luminescence, 48 h; series mostly up to 57.5 µM; note: % is set by controls: 0 for no effect and ±100 for the full control effect; nearly all actives have a fitted effect of over 55% in size
Summary of the method: (§1)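 Luminescence from the ATPlite ATP-monitoring reagent indicates viable cell number; lower signal means cytotoxicity. Cells received compound 16 h after seeding and were exposed for 48 h across five concentrations.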

[3] = system: CAOV3; assay: as above; settings: Gynecologic cancer cell panel viability, ATPlite luminescence, 48 h; series mostly up to 57.5 µM
Summary of the method: as §1

[4] = system: CASKI; assay: as above; settings: Gynecologic cancer cell panel viability, ATPlite luminescence, 48 h; series mostly up to 57.5 µM
Summary of the method: as §1

[5] = system: Es-2; assay: as above; settings: Gynecologic cancer cell panel viability, ATPlite luminescence, 48 h; series mostly up to 57.5 µM
Summary of the method: as §1

[6] = system: HeLa; assay: as above; settings: Gynecologic cancer cell panel viability, ATPlite luminescence, 48 h; series mostly up to 57.5 µM
Summary of the method: as §1

[7] = system: Hek293T; assay: as above; settings: Gynecologic cancer cell panel viability, ATPlite luminescence, 48 h, control line for the selectivity index; series mostly up to 57.5 µM
Summary of the method: as §1

[8] = system: JEG-3; assay: as above; settings: Gynecologic cancer cell panel viability, ATPlite luminescence, 48 h; series mostly up to 57.5 µM
Summary of the method: as §1

[9] = system: OV90; assay: as above; settings: Gynecologic cancer cell panel viability, ATPlite luminescence, 48 h; series mostly up to 57.5 µM
Summary of the method: as §1

[10] = system: PA-1; assay: as above; settings: Gynecologic cancer cell panel viability, ATPlite luminescence, 48 h; series mostly up to 57.5 µM
Summary of the method: as §1

[11] = system: SKOV3; assay: as above; settings: Gynecologic cancer cell panel viability, ATPlite luminescence, 48 h; series mostly up to 57.5 µM
Summary of the method: as §1

[12] = system: Tov-21-G; assay: as above; settings: Gynecologic cancer cell panel viability, ATPlite luminescence, 48 h; series mostly up to 57.5 µM
Summary of the method: as §1

[13] = system: Tov112D; assay: as above; settings: Gynecologic cancer cell panel viability, ATPlite luminescence, 48 h; series mostly up to 57.5 µM
Summary of the method: as §1

CCC(C)C1NC(=O)C2CCCN2C(=O)C(C(C)C)NC(=O)c2ccccc2NC(=O)C(Cc2ccc(O)cc2)NC(=O)C(C)NC(=O)C(C(C)O)NC1=O (centres undefined) (cyclo([2Abz]VPITAY); configuration not given here)
inactive: outcome [1] inactive [at 17.4 µM] | Potency [2] | Potency [3] | Potency [4] | Potency [5] | Potency [6] | Potency [7] | Potency [8] | Potency [9] | Potency [10] | Potency [11] | Potency [12] | Potency [13]

COc1cc(/C=C/c2cc(O)cc(O[C@@H]3O[C@H](CO)[C@@H](O)[C@H](O)[C@H]3O)c2)ccc1O
inactive: outcome [1] inactive [at 17.4 µM] | Potency [2] | Potency [3] | Potency [4] | Potency [5] | Potency [6] | Potency [7] | Potency [8] | Potency [9] | Potency [10] | Potency [11] | Potency [12] | Potency [13]

C=C1CCC2(OC1)OC1CC3C4CC=C5CC(O)CC(O[C@@H]6OC[C@@H](O)[C@H](O)[C@H]6O)C5(C)C4CCC3(C)C1(O)C2C (some centres undefined)
inactive: outcome [1] inactive [at 17.4 µM] | Potency [2] | Potency [3] | Potency [4] | Potency [5] | Potency [6] | Potency [7] | Potency [8] | Potency [9] | Potency [10] | Potency [11] | Potency [12] | Potency [13]

CC(C)(C)NCC(O)COc1cccc2c1CCCC2=O (centres undefined)
inactive: outcome [1] | Potency [2] | Potency [3] | Potency [4] | Potency [5] | Potency [6] | Potency [7] | Potency [8] | Potency [9] | Potency [10] | Potency [11] | Potency [12] | Potency [13]

C=CCc1ccc(O[C@@H]2O[C@H](CO[C@@H]3O[C@@H](C)[C@H](O)[C@@H](O)[C@H]3O)[C@@H](O)[C@H](O)[C@H]2O)cc1
inactive: outcome [1] inactive [at 17.4 µM] | Potency [2] | Potency [3] | Potency [4] | Potency [5] | Potency [6] | Potency [7] | Potency [8] | Potency [9] | Potency [10] | Potency [11] | Potency [12] | Potency [13]

C=C1CC[C@H]2[C@@H](/C=C(\C)C(=O)[C@@]3(OC(C)=O)C[C@H](C)[C@H](OC(C)=O)[C@@H]3[C@H]1OC(C)=O)C2(C)C
inactive: outcome [1] inactive [at 17.4 µM] | Potency [2] | Potency [3] | Potency [4] | Potency [5] | Potency [6] | Potency [7] | Potency [8] | Potency [9] | Potency [10] | Potency [11] | Potency [12] | Potency [13]

C/C=C(\C)C(=O)O[C@@H](C)[C@H]1CC[C@]2(O)C3CCC4C[C@@H](OC5CC(OC)C(OC6CC(OC)C(OC7CC(OC)C(OC8OC(C)C(OC9OC(CO)C(O)C(O)C9O)C(OC)C8O)C(C)O7)C(C)O6)C(C)O5)CC[C@]4(C)C3[C@H](O)[C@@H](O)[C@]12C (some centres undefined)
inactive: outcome [1] inactive [at 9.27 µM] | activity change, negative = cytotoxicity [2] 19.4% [at 6.55 µM] | activity change, negative = cytotoxicity [3] 3.47% [at 6.55 µM] | activity change, negative = cytotoxicity [4] -2.65% [at 6.55 µM] | activity change, negative = cytotoxicity [5] 10.2% [at 6.55 µM] | activity change, negative = cytotoxicity [6] 3.49% [at 6.55 µM] | activity change, negative = cytotoxicity [7] 1.78% [at 6.55 µM] | activity change, negative = cytotoxicity [8] -1.08% [at 6.55 µM] | activity change, negative = cytotoxicity [9] 15.4% [at 6.55 µM] | activity change, negative = cytotoxicity [10] 3.34% [at 6.55 µM] | activity change, negative = cytotoxicity [11] -4.09% [at 6.55 µM] | activity change, negative = cytotoxicity [12] 13.7% [at 6.55 µM] | activity change, negative = cytotoxicity [13] 8.06% [at 6.55 µM]

O=C(NCc1ccc(OC(F)(F)F)cc1)C1c2ccccc2C(=O)N1C1CCOCC1 (centres undefined)
inactive: outcome [1] | Potency [2] | Potency [3] | Potency [4] | Potency [5] | Potency [6] | Potency [7] | Potency [8] | Potency [9] | Potency [10] | Potency [11] | Potency [12] | Potency [13]

CO[C@@]12CC3[C@@H]([C@@H](O)[C@@H](OC(C)=O)C4[C@](C)(COC(C)=O)CCC[C@]34C)[C@@H](C)C1=CC(=O)O2 (some centres undefined)
inactive: outcome [1] inactive [at 17.4 µM] | Potency [2] | Potency [3] | Potency [4] | Potency [5] | Potency [6] | Potency [7] | Potency [8] | Potency [9] | Potency [10] | Potency [11] | Potency [12] | Potency [13]

CC(=O)N[C@H]1CCN(c2ccc(C3=NOC(CN[S+](=O)([O-])C(C)C)C3)cc2F)C1 (some centres undefined)
inactive: outcome [1] | Potency [2] | Potency [3] | Potency [4] | Potency [5] | Potency [6] | Potency [7] | Potency [8] | Potency [9] | Potency [10] | Potency [11] | Potency [12] | Potency [13]

C=CC(C)(C)C12CC3C(=O)NC(Cc4cnc[nH]4)C(=O)N3C1Nc1ccccc12 (centres undefined)
inactive: outcome [1] | Potency [2] | Potency [3] | Potency [4] | Potency [5] | Potency [6] | Potency [7] | Potency [8] | Potency [9] | Potency [10] | Potency [11] | Potency [12] | Potency [13]

CC1CCC2C(C(=O)O)=CC3CC(C)(C)CC132 (centres undefined)
inactive: outcome [1] | Potency [2] | Potency [3] | Potency [4] | Potency [5] | Potency [6] | Potency [7] | Potency [8] | Potency [9] | Potency [10] | Potency [11] | Potency [12] | Potency [13]

CN[C@@H]1[C@@H](O)[C@@H](O[C@@H]2[C@@H](O)[C@H](O[C@H]3O[C@H](CN)[C@@H](O)[C@H](O)[C@H]3O)[C@@H](N)C[C@H]2NC(=O)[C@@H](O)CN)OC[C@]1(C)O
inactive: outcome [1] | Potency [2] | Potency [3] | Potency [4] | Potency [5] | Potency [6] | Potency [7] | Potency [8] | Potency [9] | Potency [10] | Potency [11] | Potency [12] | Potency [13]
